Sampled rows, rich in hits. Any-hit rate of the full collection: about 2.5%.
STAT3 SMM = STAT3 (human) binding; P40763; Small molecule microarray, His-STAT3 binding, anti-His fluorescence; calls only; actives 0.2% (n = 17,000);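 active means compounds whose four printed spots each show fluorescence over background unusually high for their array block, chance value under 7%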
NFkB binder = NF-kappa-B p105 (human) binding. P19838. Small molecule microarray, anti-His fluorescence binding. calls only. actives 1.3% (n = 17,000);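 active means spot fluorescence over background significantly raised, with a chance value under 7% in all four replicate spots of the compound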;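 further: probe protein is his-tagged human p50 processed subunit at 1 µg/ml; raw spot fluorescence signals with no normalization applied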
p53 mut binder = binds human mutant p53 on microarray; small molecule microarray binding, anti-GST fluorescence; calls only; actives 0.4% (n = 17,000);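 active means compounds whose four printed spots each glow above background more than chance allows, each with a p-value under 7%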
c-Myc SMM = binders of human c-Myc. P01106. small molecule microarray, His-c-Myc binding, anti-His fluorescence. calls only. actives 1.5% (n = 17,000). AID 624141;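 active means spot fluorescence over background with P-value below 7% in all four replicate spots, showing protein binding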;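 further: score is binary with 100 for all four spots passing and 0 otherwise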
Target sequence (P01106 whole entry, looked up): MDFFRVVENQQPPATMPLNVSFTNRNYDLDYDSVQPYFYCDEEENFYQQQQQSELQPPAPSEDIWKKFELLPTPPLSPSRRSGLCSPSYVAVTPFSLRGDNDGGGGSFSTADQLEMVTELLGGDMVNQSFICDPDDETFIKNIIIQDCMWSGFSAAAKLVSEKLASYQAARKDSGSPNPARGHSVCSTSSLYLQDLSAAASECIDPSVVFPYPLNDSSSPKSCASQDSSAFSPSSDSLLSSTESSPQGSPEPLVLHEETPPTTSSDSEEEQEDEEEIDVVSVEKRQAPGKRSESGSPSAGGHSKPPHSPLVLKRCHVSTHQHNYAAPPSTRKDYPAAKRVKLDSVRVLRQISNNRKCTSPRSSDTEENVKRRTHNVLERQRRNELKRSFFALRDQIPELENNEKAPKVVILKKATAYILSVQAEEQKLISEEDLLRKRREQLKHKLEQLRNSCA
An asterisk follows results filed as active; i = inactive; + = active, no number.

SMILES	STAT3 SMM	NFkB binder	p53 mut binder	c-Myc SMM
CNCC(O)c1ccc(O)c(OC)c1 (stereo unspecified)	i	i	i	i
C#CCN1C(C)=C(C(=O)CCO)C(c2cccc(-n3oo3)c2)C(C(=O)OC)=C1C (stereo unspecified)	i	i	i	i
CC[C@@H](CO)NC(=O)[C@@H]1C=C2c3cccc4c3c(cn4C)C[C@H]2N(C)C1	i	i	i	+
CCC(C)[C@H]1C(=O)O[C@H](C(C)C)C(=O)N(C)[C@@H](C(C)C)C(=O)O[C@H](C(C)C)C(=O)N(C)[C@@H](C(C)C)C(=O)O[C@H](C(C)C)C(=O)N1C (stereo partly specified)	i	+	i	i

Screens from PubChem.
